A selection: hits, their analogues and other compounds. The true share with any hit is near 2.9%.
Beta2AR agonist: human beta-2 adrenergic receptor agonism by FAP; Am2.2-beta2AR cells, FAP receptor internalization, flow cytometry; response, % (no concentration beside the values); 340,000 compounds, 0.43% hits; AID 504454;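 active means response above a set limit, near 3 SD of response in nonfluorescent compounds, cut at about 42% in these data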
GRK2 aptamer HTS: blocks RNA aptamer binding to human GRK2 | P25098 | bead flow cytometry, FAM-aptamer displacement from GRK2 | inhibition of aptamer binding, % at 10 µM | 330,000 compounds, 0.59% hits | AID 488847;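 active means inhibition of aptamer binding above 40%, roughly 3 SD of noise, on plates passing a quality check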;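 further: median bead fluorescence of bound FAM aptamer so fluorescent compounds give negative values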
Target sequence (P25098 whole entry, looked up): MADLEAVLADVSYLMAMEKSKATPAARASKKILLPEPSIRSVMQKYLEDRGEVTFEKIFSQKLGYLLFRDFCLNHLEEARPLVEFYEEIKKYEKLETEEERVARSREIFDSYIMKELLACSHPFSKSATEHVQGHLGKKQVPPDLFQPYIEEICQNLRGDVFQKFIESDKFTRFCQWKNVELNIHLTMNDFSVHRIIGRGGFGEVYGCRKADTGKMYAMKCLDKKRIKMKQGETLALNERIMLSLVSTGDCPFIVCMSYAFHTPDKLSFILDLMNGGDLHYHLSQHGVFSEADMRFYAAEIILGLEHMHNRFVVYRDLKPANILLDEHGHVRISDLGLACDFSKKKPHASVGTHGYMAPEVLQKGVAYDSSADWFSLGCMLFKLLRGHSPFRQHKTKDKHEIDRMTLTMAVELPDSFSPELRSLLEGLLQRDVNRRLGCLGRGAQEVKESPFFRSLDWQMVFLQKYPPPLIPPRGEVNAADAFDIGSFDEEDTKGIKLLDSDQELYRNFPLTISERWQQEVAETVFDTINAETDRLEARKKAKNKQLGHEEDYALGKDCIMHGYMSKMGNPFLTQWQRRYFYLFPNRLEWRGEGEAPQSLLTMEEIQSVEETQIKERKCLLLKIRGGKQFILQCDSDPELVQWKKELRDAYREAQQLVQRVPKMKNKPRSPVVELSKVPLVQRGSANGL
MEKK2 WT-MEK5: raises or lowers MEK5 binding to wildtype human MEKK2 PB1 domain. bead flow cytometry, Alexa488-MEK5 binding to MEKK2 WT; actives lie on both sides. 290,000 compounds, 1.1% hits. AID 1531. binding response (% of control), % at 10 µM. Q9Y2U5; in the data active means binding response below about 67% or above about 130%; inconclusive means no clear call, values can overlap the other calls; inactive means in between
MEKK3 PB1 HTS: modulators (inhibitors or enhancers) of MEK5 binding to human MEKK3 PB1 domain; Q99759; bead-based flow cytometry, Alexa488-MEK5 binding to MEKK3; actives lie on both sides; 0 = blocked by unlabeled MEK5, 100 = vehicle; binding response (% of control), % at 10 µM; 290,000 compounds, 1.4% hits;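 active means binding response more than 3 SD above or below the average of its plate-row segment, actives on both sides; inconclusive means wells at one plate position flagged as instrument error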;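 further: Alexa488 bead fluorescence after subtracting the streptavidin-only scavenger bead signal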
MEKK2 mut-MEK5: signal of MEK5 binding to mutant human MEKK2 PB1 domain. percent response, % at 10 µM. 290,000 compounds, 0.35% hits. AID 1530. bead flow cytometry, Alexa488-MEK5 binding to MEKK2 mutant; in the data active means percent response above about 24%, passing the limit was not always enough
MEKK2wt confirm: raises or lowers MEK5 binding to wildtype human MEKK2, retest; 5,900 compounds, 2.4% hits; shares compounds with MEKK3 PB1 HTS; bead flow cytometry, Alexa488-MEK5 binding to MEKK2 WT; actives lie on both sides; binding response (% of control), % at 10 µM; in the data active means binding response below about 16% or above about 210%; inactive means in between
MEKK2mut-MEK5: signal of MEK5 binding to mutant human MEKK2, retest; shares compounds with MEKK3 PB1 HTS; bead flow cytometry, Alexa488-MEK5 binding to MEKK2 mutant; percent response, % at 10 µM; 5,900 compounds, 2% hits; in the data active means percent response mostly above about 71%, no sharp cut-off; inactive means mostly below about 38%;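 further: higher means compound restores mutant binding toward wildtype level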
MEKK3-MEK5 inh: confirmation of inhibitors of MEK5 binding to human MEKK3; 5,900 compounds, 1.8% hits; bead flow cytometry, Alexa488-MEK5 binding to MEKK3; stronger effect = lower value; AID 1894; binding response (% of control), % at 10 µM; shares compounds with MEKK3 PB1 HTS;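 active means binding response below 72% of control, or above a set upper limit, though filed actives all read lower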
Hits are given with their value; . = inactive; ? = inconclusive; / = no result given; + = active, no number; [ ] = remark or other dose.

SMILES | Beta2AR agonist | GRK2 aptamer HTS | MEKK2 WT-MEK5 | MEKK3 PB1 HTS | MEKK2 mut-MEK5 | MEKK2wt confirm | MEKK2mut-MEK5 | MEKK3-MEK5 inh
Cc1ccc(C(=O)N/C(=C\c2ccc(-c3ccc(Br)cc3)o2)C(=O)NCCCN(C)C)cc1 | . | . | 187.0 | . | . | . | . | .
CCN(CC)c1nc2ccccc2n2cnnc12 | . | . | . | . | . | / | / | /
CNC(=O)NC(=O)COC(=O)CCCSc1nc2ccccc2s1 | . | . | . | . | . | / | / | /
O=C(CC(=O)NCc1ccc(Cl)cc1)NCc1ccccc1 | . | . | . | . | . | / | / | /
Oc1ccccc1/C=N/Nc1cc(N2CCCC2)nc(N2CCCC2)n1 | . | . | 181 | . | . | . | . | .
CCOC(=O)C1=C(COC(=O)C2CC(=O)N(c3ccc(C)cc3)C2)NC(=O)NC1C (configuration not stated) | . | . | / | / | / | / | / | /
Cc1oc2c(C)c(O)ccc2c(=O)c1-c1cnn(-c2ccccc2)c1 | . | . | . | 69.0[inhibitor] | . | . | . | .
COc1ccc(NC(=O)Cc2c(F)cccc2Cl)c(OC)c1 | . | . | 3.0[inhibitor] | 1.0[inhibitor] | . | . | . | .
NC(=O)CC(NC(=O)c1cccc(Br)c1)c1ccc(N2CCC(N3CCCC3)CC2)c([N+](=O)[O-])c1 (configuration not stated) | . | . | 153 | . | . | . | . | .
COc1ccc(-c2cc(C(F)(F)F)n3nc(C(=O)NCc4ccco4)cc3n2)cc1 | . | . | . | . | . | / | / | /
CN(C)CCCN(C(=O)c1ccc(S(=O)(=O)N(C)C)cc1)c1nc2cc3c(cc2s1)OCO3 | . | . | . | . | . | / | / | /
CCCCC1=CC2=C(c3ccco3)C(=O)C(C)(OC(=O)c3ccc(OC)cc3)C(=O)C2=CN1CCN1CCOCC1 (configuration not stated) | . | . | 142 | . | . | . | . | .
COc1ccc(C(CC(=O)c2ccc(O)cc2)S(=O)(=O)c2ccc(C)cc2)cc1 (configuration not stated) | . | . | 37[inhibitor] | 26[inhibitor] | . | . | . | .
Cc1cc(Cl)ccc1OCC(=O)NC(=S)Nc1ccccc1N1CCOCC1 | . | . | . | 148 | . | . | . | .
Oc1ccc(N=Nc2n[nH]c(-c3ccc(Cl)cc3)n2)cc1 | . | . | . | . | . | / | / | /
CCN(CC)S(=O)(=O)c1ccc2c(c1)c(=O)c(C(=O)NCc1ccco1)cn2C | . | . | . | 135 | . | . | . | .
CC(C)=N/N=C(/c1ccc([N+](=O)[O-])cc1)C12CN3CN(CN(C3)C1)C2 | . | . | / | 148 | + | . | . | .
C=CCN(c1ccccc1)S(=O)(=O)c1cccc(C(=O)NC2CCC(O)CC2)c1 (configuration not stated) | . | . | / | / | / | / | / | /
CC(=O)Nc1ccc(-c2cc(C(=O)O)c3ccccc3n2)cc1 | . | . | 61.0[inhibitor] | 58.0[inhibitor] | . | . | . | .
O=C(c1ccc2c(=O)n(CCc3ccccc3)c(=O)[nH]c2c1)N1CCN(c2ccc(F)cc2)CC1 | . | . | . | . | . | / | / | /
COc1ccc(C(CNC(=O)c2oc3ccc(Br)cc3c2C)N2CCCCC2)cc1 (configuration not stated) | . | . | 153 | . | . | . | . | .
CCc1nccn1-c1cc(C(C)(C)C)nc2c(-c3ccc(Cl)cc3)cnn12 | . | . | . | 151 | . | . | . | .
COc1ccc(OC)c(Nc2nc(NCc3ccco3)nc(N)c2[N+](=O)[O-])c1 | . | . | . | . | . | / | / | /
Cn1c(SCC(=O)NC2CC2)nnc1-c1cccs1 | . | . | . | . | . | / | / | /
C/C(=N\NC(=O)c1ccc(Cl)cc1)c1ccc(N2CCOCC2)cc1 | . | . | . | . | . | / | / | /
SMILES | Beta2AR agonist | GRK2 aptamer HTS | MEKK2 WT-MEK5 | MEKK3 PB1 HTS | MEKK2 mut-MEK5 | MEKK2wt confirm | MEKK2mut-MEK5 | MEKK3-MEK5 inh
O=C(Nc1ccc2c(c1)OCO2)C1CCN(Cc2cnn(-c3ccccc3)c2-n2cccc2)CC1 | . | . | . | . | . | / | / | /
COc1cccc(OCCOCCOc2ccc(C)cc2[N+](=O)[O-])c1 | . | . | . | 146 | . | . | . | .
CN(C)CCNc1ncnc2c1sc1nc(N3CCOCC3)c3c(c12)CC(C)(C)SC3 | . | . | 141 | . | . | . | . | .
O=C(c1ccc(F)cc1)c1ccc(CN2C(=O)c3ccccc3C2=O)o1 | . | . | . | . | . | / | / | /
COc1cccc(OCC(O)CN2CCC(CN3C(=O)c4cccc5cccc(c45)C3=O)CC2)c1 (configuration not stated) | . | . | 156.0 | . | . | . | . | .
C=CCc1cccc(/C=N/NC(=O)CNc2ccccc2)c1O | . | . | . | . | . | / | / | /
CCCCc1nnc(NC(=O)CSc2nc(O)c(-c3ccccc3)c(=O)[nH]2)s1 | . | . | / | . | 533 | . | . | .
COc1ccc(C)cc1NC(=O)CCCN1C(=O)CN(C)C1=O | . | . | / | / | / | / | / | /
CC[C@@H](C)[C@H](CN[C@H](CNC)C(C)C)NC[C@@H](C)c1ccc(CC(C)C)cc1 | . | . | 185 | . | . | . | 71 | .
C=CCc1cccc(/C=N/NC(=O)CCCNc2ccc(C)cc2)c1O | . | . | 248.0 | . | 89.0 | . | . | .
CNCc1ccccc1Sc1cccc2ccccc12 | . | . | . | 154.0 | . | . | . | .
O=C(Cc1ccccc1[N+](=O)[O-])OCC(=O)N1CCN(c2ccccc2)CC1 | . | . | / | / | / | / | / | /
CC(C)[C@H](NC(=O)c1ccco1)C(=O)NC12CC3CC(CC(C3)C1)C2 | . | . | . | . | . | / | / | /
CCOC(=O)CSc1ncnc2c1sc1nc(N3CCOCC3)c3c(c12)CCCC3 | . | . | . | 82[inhibitor] | . | . | . | .
Cc1ncc(CO)c(/C=N/NC(=O)c2ccccc2Br)c1O | . | . | 5.0[inhibitor] | . | . | . | . | .
CC(C)NCC(O)COc1ccc2c(c1)CCC2 (configuration not stated) | . | . | . | 140 | . | . | . | .
CC(C)OP(=O)(OC(C)C)C1(NS(=O)(=O)c2ccc(Cl)cc2)C=C(Cl)C(=O)C(Cl)=C1 | . | . | . | . | . | / | / | /
COc1cc2[nH]c3c(Cl)ncnc3c2cc1OC | . | . | . | 71[inhibitor] | . | . | . | .

High-throughput results from PubChem.
